Source: the supplement of paper PMC11732987, “Enantioselective OTUD7B fragment discovery through chemoproteomics screening and high-throughput optimisation” (Communications Chemistry, 2025)

Experiments:
Test in all cases: log2 ratio of Biotin-Ahx-Ub-VS probe labelling (fragment/DMSO); higher = less target engagement (more negative = stronger competition), active = hit call of the paper (q ≤ 0.05, log2 ratio ≤ -1)
Settings in all cases: compound concentration: 200 uM; treatment time: 3 h
[1] = biological target: USP34 (UniProt Q70CQ2)
How it was run: (§1)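 Each value is an average log2 ratio of fragment to vehicle, tested by unpaired t-test. The underlying Spectronaut label-free quantities were global-median-normalised, and only proteins with ≥2 unique peptides were included. Triplicate HEK293T lysate samples (495 µg) were exposed to fragment at 200 µM or vehicle for 3 h, then to Biotin-Ahx-Ub-VS at 0.5 µM final for 1 h, before NeutrAvidin enrichment of labelled DUBs, LysC and trypsin digestion, and diaPASEF LC-MS/MS.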

[2] = biological target: T1, USP36 (UniProt Q9P275)
T1 sequence (whole entry): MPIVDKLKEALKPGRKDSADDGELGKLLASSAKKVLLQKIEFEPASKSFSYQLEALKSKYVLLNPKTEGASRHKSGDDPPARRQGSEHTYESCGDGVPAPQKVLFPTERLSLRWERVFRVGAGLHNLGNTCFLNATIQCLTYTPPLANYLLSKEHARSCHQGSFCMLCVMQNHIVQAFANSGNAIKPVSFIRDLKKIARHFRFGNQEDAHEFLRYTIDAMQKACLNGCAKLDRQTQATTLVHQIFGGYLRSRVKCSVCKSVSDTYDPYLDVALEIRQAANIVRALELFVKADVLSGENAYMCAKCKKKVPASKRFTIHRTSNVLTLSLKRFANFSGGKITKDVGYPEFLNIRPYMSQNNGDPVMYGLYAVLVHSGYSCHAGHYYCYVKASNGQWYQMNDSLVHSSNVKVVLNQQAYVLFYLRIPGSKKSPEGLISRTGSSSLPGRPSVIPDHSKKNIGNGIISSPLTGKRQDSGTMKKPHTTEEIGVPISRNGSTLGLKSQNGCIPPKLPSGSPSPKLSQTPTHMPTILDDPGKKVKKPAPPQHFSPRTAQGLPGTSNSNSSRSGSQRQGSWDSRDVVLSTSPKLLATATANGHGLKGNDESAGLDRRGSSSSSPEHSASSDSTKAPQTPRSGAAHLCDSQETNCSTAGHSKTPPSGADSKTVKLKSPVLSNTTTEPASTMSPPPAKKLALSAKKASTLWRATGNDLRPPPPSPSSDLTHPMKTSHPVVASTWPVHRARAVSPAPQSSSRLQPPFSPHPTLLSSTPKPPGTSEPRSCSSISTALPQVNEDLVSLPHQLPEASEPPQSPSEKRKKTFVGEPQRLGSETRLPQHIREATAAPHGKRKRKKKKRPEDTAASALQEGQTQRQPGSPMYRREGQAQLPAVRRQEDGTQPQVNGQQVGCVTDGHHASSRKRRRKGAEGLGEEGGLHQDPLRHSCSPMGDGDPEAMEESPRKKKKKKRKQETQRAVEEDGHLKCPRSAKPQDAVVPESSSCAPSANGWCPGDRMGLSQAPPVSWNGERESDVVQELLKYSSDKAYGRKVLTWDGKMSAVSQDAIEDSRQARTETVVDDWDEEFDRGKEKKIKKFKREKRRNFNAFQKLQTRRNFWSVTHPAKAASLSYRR
How it was run: as §1

[3] = biological target: T2, USP38 (UniProt Q8NB14)
T2 sequence (whole entry): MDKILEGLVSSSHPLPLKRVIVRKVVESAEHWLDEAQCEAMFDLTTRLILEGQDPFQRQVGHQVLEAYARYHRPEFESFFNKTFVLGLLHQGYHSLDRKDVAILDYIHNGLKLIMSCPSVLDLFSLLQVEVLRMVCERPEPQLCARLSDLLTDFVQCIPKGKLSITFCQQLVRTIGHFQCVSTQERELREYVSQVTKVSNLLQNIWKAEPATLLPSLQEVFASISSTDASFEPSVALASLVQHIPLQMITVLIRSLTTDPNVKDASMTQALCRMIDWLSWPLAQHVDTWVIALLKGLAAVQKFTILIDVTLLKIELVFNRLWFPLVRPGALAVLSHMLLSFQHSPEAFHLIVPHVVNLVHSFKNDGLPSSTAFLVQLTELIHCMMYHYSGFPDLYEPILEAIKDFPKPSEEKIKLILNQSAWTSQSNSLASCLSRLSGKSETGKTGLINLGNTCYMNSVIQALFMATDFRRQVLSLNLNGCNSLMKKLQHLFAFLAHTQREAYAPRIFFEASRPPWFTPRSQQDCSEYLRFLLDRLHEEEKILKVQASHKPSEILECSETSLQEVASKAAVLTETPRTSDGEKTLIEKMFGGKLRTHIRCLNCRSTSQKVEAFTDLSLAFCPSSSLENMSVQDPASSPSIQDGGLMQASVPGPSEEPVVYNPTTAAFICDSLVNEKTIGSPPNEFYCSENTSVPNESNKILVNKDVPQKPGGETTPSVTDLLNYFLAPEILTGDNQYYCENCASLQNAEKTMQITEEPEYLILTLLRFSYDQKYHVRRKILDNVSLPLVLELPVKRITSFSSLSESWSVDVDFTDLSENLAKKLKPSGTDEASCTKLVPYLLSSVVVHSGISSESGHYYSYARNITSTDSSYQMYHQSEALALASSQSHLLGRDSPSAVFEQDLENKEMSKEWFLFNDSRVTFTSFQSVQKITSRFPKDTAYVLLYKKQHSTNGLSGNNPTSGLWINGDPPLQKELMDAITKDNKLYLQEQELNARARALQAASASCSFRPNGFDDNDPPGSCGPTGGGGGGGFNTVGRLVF
How it was run: as §1

[4] = biological target: T3, USP39 (UniProt Q53GS9)
T3 sequence (whole entry): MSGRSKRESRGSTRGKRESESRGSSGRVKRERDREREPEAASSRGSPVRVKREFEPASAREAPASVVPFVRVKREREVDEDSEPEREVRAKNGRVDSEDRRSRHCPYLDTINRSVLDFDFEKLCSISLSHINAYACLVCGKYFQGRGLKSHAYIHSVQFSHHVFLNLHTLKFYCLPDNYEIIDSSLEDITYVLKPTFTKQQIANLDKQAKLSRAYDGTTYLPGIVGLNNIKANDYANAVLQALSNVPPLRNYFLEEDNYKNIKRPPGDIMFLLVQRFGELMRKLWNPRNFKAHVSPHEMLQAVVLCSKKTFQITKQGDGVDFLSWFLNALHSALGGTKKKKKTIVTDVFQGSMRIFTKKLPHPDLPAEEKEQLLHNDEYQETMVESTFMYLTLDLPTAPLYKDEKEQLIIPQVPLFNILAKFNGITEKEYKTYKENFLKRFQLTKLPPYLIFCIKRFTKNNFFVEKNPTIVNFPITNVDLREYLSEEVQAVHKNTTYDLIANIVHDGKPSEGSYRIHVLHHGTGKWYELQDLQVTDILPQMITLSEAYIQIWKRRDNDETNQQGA
How it was run: as §1

[5] = biological target: T4, USP4 (UniProt Q13107)
T4 sequence (whole entry): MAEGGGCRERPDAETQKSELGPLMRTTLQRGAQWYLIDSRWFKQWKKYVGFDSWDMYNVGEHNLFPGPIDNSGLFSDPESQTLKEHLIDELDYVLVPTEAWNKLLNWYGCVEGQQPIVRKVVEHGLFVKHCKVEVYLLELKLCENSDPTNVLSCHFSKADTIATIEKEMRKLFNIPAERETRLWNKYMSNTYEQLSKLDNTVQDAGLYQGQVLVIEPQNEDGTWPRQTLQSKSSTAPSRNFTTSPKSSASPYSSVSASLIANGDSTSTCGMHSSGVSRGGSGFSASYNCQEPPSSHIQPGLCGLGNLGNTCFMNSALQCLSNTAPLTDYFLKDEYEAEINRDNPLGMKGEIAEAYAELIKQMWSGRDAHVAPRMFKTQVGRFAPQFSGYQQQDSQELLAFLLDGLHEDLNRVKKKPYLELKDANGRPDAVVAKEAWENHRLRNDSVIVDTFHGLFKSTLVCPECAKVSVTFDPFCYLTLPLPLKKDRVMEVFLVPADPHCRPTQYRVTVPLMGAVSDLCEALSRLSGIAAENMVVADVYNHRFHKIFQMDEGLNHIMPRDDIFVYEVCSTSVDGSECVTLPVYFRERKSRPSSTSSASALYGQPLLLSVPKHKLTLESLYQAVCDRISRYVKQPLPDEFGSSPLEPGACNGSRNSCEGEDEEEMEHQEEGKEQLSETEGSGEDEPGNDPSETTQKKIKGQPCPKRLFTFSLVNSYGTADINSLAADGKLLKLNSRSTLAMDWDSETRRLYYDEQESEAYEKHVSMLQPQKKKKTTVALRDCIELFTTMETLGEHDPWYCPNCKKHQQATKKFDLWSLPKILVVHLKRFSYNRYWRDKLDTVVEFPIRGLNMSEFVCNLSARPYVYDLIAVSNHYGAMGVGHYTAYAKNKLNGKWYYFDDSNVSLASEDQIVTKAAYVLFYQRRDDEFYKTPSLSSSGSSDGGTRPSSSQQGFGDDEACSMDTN
How it was run: as §1

Measured: log2 ratio of Biotin-Ahx-Ub-VS probe labelling

USP34, sequence (Q70CQ2 whole entry, the tested form may be a part): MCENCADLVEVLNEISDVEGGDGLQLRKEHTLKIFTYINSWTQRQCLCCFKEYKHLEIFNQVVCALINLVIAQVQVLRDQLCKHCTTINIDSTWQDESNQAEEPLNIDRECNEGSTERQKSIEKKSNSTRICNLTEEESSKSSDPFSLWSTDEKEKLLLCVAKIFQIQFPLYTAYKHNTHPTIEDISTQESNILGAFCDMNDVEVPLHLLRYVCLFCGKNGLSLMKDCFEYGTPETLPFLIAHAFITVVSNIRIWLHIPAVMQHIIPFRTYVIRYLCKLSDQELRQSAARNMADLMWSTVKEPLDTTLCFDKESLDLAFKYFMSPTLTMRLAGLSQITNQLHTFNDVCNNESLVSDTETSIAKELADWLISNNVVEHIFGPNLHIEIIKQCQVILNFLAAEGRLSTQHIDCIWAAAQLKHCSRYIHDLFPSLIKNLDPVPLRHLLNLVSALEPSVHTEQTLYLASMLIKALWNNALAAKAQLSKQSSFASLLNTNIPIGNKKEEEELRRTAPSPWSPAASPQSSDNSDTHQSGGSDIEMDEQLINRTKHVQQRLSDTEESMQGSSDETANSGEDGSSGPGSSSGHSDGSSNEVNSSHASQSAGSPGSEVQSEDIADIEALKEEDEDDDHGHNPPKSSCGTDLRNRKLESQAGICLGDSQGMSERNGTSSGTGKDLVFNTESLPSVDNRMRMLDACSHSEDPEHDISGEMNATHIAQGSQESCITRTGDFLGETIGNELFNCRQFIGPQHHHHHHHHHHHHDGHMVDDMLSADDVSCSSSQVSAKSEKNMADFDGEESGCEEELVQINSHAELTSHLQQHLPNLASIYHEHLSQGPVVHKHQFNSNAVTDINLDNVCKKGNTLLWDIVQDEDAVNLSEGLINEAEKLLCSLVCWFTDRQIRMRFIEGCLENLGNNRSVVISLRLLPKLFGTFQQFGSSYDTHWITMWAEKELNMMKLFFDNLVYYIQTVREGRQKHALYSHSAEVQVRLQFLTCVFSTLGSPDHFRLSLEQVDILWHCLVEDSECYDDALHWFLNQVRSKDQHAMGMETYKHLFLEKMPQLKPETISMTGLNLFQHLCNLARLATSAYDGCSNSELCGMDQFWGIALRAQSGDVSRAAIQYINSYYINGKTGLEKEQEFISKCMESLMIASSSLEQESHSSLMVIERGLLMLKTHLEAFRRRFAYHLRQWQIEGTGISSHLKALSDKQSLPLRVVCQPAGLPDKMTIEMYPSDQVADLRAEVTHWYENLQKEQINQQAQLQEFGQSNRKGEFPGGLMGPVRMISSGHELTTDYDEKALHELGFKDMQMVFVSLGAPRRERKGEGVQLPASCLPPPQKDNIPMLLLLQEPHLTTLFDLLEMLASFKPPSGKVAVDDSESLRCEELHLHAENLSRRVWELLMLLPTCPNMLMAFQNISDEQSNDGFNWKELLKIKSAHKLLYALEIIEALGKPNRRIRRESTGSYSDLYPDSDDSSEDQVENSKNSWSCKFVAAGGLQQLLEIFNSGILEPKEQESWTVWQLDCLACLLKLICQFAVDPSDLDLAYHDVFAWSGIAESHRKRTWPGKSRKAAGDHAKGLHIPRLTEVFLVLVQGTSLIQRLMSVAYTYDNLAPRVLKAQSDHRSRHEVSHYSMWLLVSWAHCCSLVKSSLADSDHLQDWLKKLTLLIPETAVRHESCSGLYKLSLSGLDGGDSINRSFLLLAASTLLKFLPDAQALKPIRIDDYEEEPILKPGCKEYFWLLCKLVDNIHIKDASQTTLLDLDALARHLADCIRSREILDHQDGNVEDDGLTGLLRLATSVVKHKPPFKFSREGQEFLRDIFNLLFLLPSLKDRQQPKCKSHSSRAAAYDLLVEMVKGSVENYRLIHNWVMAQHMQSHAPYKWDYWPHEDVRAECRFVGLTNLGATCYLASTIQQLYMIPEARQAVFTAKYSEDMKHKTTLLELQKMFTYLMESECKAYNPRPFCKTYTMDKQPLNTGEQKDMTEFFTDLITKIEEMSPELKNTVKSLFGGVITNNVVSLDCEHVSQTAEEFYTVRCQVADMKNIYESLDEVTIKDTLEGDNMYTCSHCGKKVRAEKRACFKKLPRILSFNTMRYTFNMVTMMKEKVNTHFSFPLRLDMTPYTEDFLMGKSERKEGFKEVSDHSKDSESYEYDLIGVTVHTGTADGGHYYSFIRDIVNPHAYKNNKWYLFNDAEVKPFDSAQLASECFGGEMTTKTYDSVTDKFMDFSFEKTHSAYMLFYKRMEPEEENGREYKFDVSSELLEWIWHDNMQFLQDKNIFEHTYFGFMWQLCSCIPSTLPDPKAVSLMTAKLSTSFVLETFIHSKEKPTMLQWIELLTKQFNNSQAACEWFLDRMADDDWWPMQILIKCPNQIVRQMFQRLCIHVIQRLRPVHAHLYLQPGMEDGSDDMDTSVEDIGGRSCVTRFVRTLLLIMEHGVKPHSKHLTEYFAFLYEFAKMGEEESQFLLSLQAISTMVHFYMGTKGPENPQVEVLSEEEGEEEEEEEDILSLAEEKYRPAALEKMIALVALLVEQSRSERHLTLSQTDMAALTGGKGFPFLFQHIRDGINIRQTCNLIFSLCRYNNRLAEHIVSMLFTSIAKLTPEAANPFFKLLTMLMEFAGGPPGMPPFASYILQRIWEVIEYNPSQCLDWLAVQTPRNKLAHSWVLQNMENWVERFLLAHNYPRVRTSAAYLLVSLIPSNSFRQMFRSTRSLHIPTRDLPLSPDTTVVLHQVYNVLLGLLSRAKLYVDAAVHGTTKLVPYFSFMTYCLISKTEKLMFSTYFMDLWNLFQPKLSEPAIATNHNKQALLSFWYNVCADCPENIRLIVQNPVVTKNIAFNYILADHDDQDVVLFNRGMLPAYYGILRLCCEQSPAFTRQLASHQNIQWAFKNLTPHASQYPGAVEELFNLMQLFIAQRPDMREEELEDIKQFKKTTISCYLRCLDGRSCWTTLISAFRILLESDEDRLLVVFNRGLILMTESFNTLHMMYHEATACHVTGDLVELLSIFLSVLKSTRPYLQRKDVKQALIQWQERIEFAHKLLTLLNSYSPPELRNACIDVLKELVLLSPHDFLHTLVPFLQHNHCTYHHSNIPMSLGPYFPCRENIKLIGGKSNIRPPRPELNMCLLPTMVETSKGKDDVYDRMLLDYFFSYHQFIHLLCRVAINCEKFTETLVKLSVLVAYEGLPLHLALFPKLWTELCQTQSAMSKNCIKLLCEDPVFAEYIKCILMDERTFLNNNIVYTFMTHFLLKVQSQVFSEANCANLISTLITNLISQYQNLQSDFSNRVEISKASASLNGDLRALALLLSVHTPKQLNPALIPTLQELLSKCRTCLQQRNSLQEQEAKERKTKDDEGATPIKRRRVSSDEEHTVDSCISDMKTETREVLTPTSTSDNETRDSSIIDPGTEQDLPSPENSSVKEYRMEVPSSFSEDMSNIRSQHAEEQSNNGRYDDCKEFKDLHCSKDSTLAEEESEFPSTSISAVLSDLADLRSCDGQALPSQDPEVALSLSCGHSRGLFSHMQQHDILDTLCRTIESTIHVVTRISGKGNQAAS

Cl.O=C(CCl)NC1(c2ncccn2)CCC1
inactive: [1] 0.0452 | [2] 0.109 | [3] 0.0726 | [4] 0.133 | [5] 0.0299
